Bioassay records deposited in PubChem by National Center for Advancing Translational Sciences (NCATS).
The list is not random: actives were taken first. Their share in the collection is about 18%.
TDP1 block – TDP1 (human) enzyme inhibition | Q9NUW8 | AID 485290 | 350,000 tested, 0.28% active | Potency, µM (series often up to 130 µM), for inactives: at the highest dose activity change, negative = inhibition, usual class: inhibitors | recombinant TDP1, AlphaScreen DNA substrate cleavage; also: nearly all actives have a fitted effect of over 40% in size
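Signal: AlphaScreen proximity between streptavidin donor and anti-FITC acceptor beads on intact substrate. Reaction: Tdp1 1 nM, substrate 15 nM final, 5 min RT after 15 min compound preincubation.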
VDR inh – blocks the human vitamin D receptor; Potency, µM, inactives show max response, negative = inhibition, hits mostly inhibitors; VDR-SRC2-3 peptide fluorescence polarization, 2 h; 400,000 tested, 0.93% active
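Fluorescence polarization assay measuring small-molecule disruption of VDR binding to the coregulator peptide SRC2-3. Compounds were pin-transferred (23 nl) into the reagent mix and incubated 2 h at room temperature before reading.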
TDP1 cell CPT – growth inhibition of DT40 Tdp1-/-;hTDP1 cells with camptothecin (screen for TDP1 inhibitors). chicken DT40 Tdp1-/-;hTDP1 cells + 20 nM CPT, ATP luminescence, 48 h. Potency, µM (highest dose often 46.2 µM), inactives show at the highest dose activity change, negative = growth inhibition, usual class: inhibitors. 420,000 tested, 12% active. AID 686979; also: nearly all actives have a fitted effect of over 55% in size
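Cell growth measured by CellTiter-Glo luminescence after a minimum 48 h, 37 C compound exposure with 20 nM CPT in Tdp1-knockout DT40 cells stably expressing hTDP1, seeded 400/well; qHTS titration format.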
KAT2A inh – inhibitors of human GCN5L2 histone acetyltransferase. Q92830. GCN5L2 HAT assay, ThioGlo1 CoA-SH fluorescence. AID 504327. 390,000 tested, 0.21% active. Potency, µM (titrated, usually from 58.9 µM), without a hit: top-dose activity change, negative = inhibition, actives largely listed as inhibitors
Target sequence (Q92830 whole entry, looked up): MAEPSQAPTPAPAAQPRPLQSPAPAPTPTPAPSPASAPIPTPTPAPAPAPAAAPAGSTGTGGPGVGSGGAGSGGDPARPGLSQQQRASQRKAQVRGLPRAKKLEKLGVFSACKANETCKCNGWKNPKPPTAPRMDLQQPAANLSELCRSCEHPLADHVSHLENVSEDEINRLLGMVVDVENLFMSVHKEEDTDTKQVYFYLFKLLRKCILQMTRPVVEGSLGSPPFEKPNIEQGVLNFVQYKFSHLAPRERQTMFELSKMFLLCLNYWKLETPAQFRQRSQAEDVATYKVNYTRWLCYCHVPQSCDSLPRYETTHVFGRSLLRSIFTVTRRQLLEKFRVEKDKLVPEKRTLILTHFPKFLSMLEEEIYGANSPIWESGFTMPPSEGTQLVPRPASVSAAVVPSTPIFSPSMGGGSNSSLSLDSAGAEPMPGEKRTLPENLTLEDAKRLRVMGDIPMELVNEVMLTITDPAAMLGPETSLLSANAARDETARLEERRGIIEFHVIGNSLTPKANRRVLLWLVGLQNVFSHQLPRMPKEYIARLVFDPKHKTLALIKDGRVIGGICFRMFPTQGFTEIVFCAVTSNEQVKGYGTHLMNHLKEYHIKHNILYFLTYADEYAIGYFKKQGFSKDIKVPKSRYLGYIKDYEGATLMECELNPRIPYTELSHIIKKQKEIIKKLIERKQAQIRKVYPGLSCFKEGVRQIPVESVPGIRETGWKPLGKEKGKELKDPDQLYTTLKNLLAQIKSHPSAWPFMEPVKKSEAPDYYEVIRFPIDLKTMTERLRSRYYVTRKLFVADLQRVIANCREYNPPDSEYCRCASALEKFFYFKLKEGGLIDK
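Free CoA generated was detected with ThioGlo1 (50uM) fluorescence at Ex340nm/Em540nm, read immediately and after 20 min at room temperature. Enzyme, 20 nM in HEPES pH 7.5 buffer, saw compounds 15 min before adding 75uM H3(1-25) peptide and 70uM acetyl-CoA.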
PLK1 PBD inh – inhibitors of human PLK1 polo-box domain binding | Potency, µM, without a hit: max response, negative = inhibition, most hits filed as inhibitors | P53350 | 360,000 tested, 2.8% active | Plk1 PBD binding of FITC phosphopeptide, fluorescence polarization | AID 720504; also: series mostly up to about 57 µM; nearly all actives have a fitted effect of over 65% in size
DT40 TDP1 no CPT – qHTS for Inhibitors of human tyrosyl-DNA phosphodiesterase 1 (TDP1): qHTS in cells in absence of CPT | DT40 Tdp1-/- hTDP1 cells, no CPT, ATP luminescence, 48 h | Potency, µM (titrated, usually from 46.2 µM), without a hit: at the top dose activity change, negative = growth inhibition, actives largely listed as inhibitors | 420,000 tested, 15% active | AID 686978, 2013; also: nearly all actives have a fitted effect of over 55% in size
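Camptothecin absent (DMSO only). Human TDP1-complemented DT40 knockout cells, 400 cells/well, 37 °C for minimum 48 hr; ATP measured via CellTiter-Glo, 30 min dark incubation, luminescence.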
* = called active by the depositor; ? = inconclusive; nt = no result shown; ! = a repeat was not active; [ ] = remark or other dose. Calls follow the shape of the dose curve; as a rule, active = well fitted curve in the direction sought with a large enough effect; inconclusive = small, poorly fitted or top-dose-only effect, or another doubt; inactive = no such curve, though single readings can be large; an effect the other way counts as inactive or inconclusive. % is scaled to controls: 0 for no effect and ±100 for the full control effect; potency is read from the fitted curve at half-maximal effect.

SMILES	TDP1 block	VDR inh	TDP1 cell CPT	KAT2A inh	PLK1 PBD inh	DT40 TDP1 no CPT
Cc1ccc(NC(=O)COc2coc(CN3CCc4ccccc43)cc2=O)c(C)c1	0%	1%	?	-5%	-11%	15µM*
COc1ccccc1NC(c1ccc(Cl)cc1)c1nnc(-c2cccc(F)c2)o1 (centres undefined)	-2%[12.3 µM]	-11%	?	-4%	nt	?
CCN(CC)C(=O)c1sc2c(c1C)c(=O)n(-c1ccc(C)c(C)c1)c(=O)n2Cc1cc(=O)n2ccccc2n1	-1%	8%	-16%	-20%	nt	-13%
O=C(NCC(=O)N(c1ccc(F)cc1)C(C(=O)NC1CCCCC1)c1ccncc1)c1ccco1 (centres undefined)	9%	-7%	-21%	-4%	2%	-14%
O=C(NC(=S)Nc1ccccc1C(=O)O)c1cncc(Br)c1	nt	50µM*	?	-13%	9.5µM*	?
COc1ccc(NC(=O)c2sc3nc(-c4ccc(OC)cc4)cc(C(F)(F)F)c3c2N)cc1	-1%	-25%	2.9µM*	-5%	nt	1.8µM*
COc1cc(-c2cc(NC(C)=O)c3ncc(-c4ccc(C(C)=O)cc4)n3c2)cc(OC)c1OC	nt	nt	29µM*	nt	?	?
CCOc1ccccc1C(=O)Nc1ccc(-n2nncc2C(C)(C)C)cc1	4%	-18%	21µM*	-13%	-10%	15µM*
CCN1C(=NCC(C)C)N[C@@H](c2ccccc2)[C@H](C(=O)OC)[C@H]1C	nt	nt	nt	-3%	nt	nt
CCOc1ccc(S(=O)(=O)Nc2ccc(C(=O)N3CCCC3)cc2)cc1	4%	12%	-10%	4%	-1%	-3%
Cc1ccc(C)c(S(=O)(=O)NCc2ccncc2)c1	2%	-11%	?	3.2µM*	-3%	21µM*
C[C@H](NC(=O)c1nc[nH]c1C(=O)NC(c1ccccc1)c1ccccc1)C(=O)OCc1ccccc1	8%	-24%	23µM*	-16%	-12%	23µM*
CCCN1CCc2c(sc3nc(SCC)n(-c4ccc(OC)cc4)c(=O)c23)C1	nt	-19%	?	1%	-14%	13µM*
Cc1cc(O)c(-c2ccnc3cc(-c4ccccc4)nn23)cc1Cl	-3%	14%	?	-9%	nt	?
Cc1ccc(C)c(Nc2nc3c(S(=O)(=O)c4ccc(Br)cc4)nnn3c3ccsc23)c1	nt	-3%	18µM*	?	nt	21µM*
COC(=O)[C@]1(Cc2ccccc2)N[C@H](CN(C)S(=O)(=O)c2ccc(C(F)(F)F)cc2)[C@@H]2C(=O)N(Cc3ccccc3)C(=O)[C@@H]21	1%	-14%	?	-8%	-9%	?
CCOc1ccc(N(CC(=O)NC2CC3CCC2C3)S(=O)(=O)c2ccc(C)cc2)cc1 (centres undefined)	0%	-2%	16µM*	?	-11%	?
CN1C[C@H]2CON(C)[C@H]2C[C@H]1c1cccc(-c2ccccc2)c1	nt	-3%	-2%	nt	1%	-16%
COCc1cc(C)nc(SCc2ccc(F)cc2)c1C#N	nt	-27%	?	-3%	24µM*	-28%
Cc1cccc(NC(=O)CSc2nc3n[nH]c(C)c3c(=N)n2-c2cccc(Cl)c2)c1	4%	0%	18µM*	3%	nt	15µM*
CCCCN1CCC(CCC(=O)c2cc(Cl)c(N)cc2OC)CC1	7%	7%	?	-27%	nt	27µM*!
Cc1cccc(OC(C)C(=O)N/N=C\c2ccncc2)c1 (centres undefined)	6%	15%	-18%	23%	-7%	-21%
Cc1[nH]c(C)c(S(=O)(=O)N2CCN(c3ccccc3F)CC2)c1C(=O)N1CCCCC1	2%	1%	?	-7%	-16%	-19%
Cc1ccc(NC(=O)c2cc(-c3cccs3)nc3ccccc23)c(C)c1	nt	-8%	-28%	1%	nt	?
Cc1ccc(C2(c3noc(CN4CCC(c5ccncc5)CC4)n3)CCCC2)cc1	1%	1%	13µM*	?	4%	18µM*
SMILES	TDP1 block	VDR inh	TDP1 cell CPT	KAT2A inh	PLK1 PBD inh	DT40 TDP1 no CPT
COc1cc(C(C)=O)ccc1OCC(=O)OCCCOC(=O)COc1ccc(C(C)=O)cc1OC	3%	-28%	6%	-2%	-6%	1%
O=C(CC1(c2ccc(Cl)cc2)C2CC3CC(C2)CC1C3)NCCO (centres undefined)	-4%	-20%	1%	-4%	-14%	-10%
COc1ccc(/C=C/C(=O)c2cccs2)c(OC)c1	nt	11µM*	1.1µM*	?	nt	2.4µM*
Cc1ccc([N+](=O)[O-])cc1N=Nc1c(-c2ccc([N+](=O)[O-])cc2)[nH]n(C(N)=S)c1=O	-2%	-15%	8.2µM*	1%	?	2.9µM*
CSc1ccccc1NC(=O)C1=CC(c2ccc3c(c2)OCO3)=NS(=O)(=O)N1C	3%	8%	?	-2%	nt	?
COc1ccc2c(c1)c1c(n2C)[C@@H]2CC=C(CO)[C@@H](C1)N2C	4%	14%	-25%	1%	3%	-16%
CC(C)C(c1nnnn1C1CCCCC1)N1CCc2ccccc2C1 (centres undefined)	3%	20%	-22%	-2%	-6%	?
COc1ccc(CNC(=O)COc2ccc(OC)cc2)cc1	nt	2%	-4%	18%	-1%	6%
C/C(=N\Nc1ccc(C(=O)O)cc1)c1ccc(Br)cc1	nt	-18%	-22%	-10%	-26%	-2%
COc1ccc(NC(=O)c2cc(S(=O)(=O)N3CCCC3)ccc2OC)cc1	0%	-27%	?	-3%	17µM*	-14%
CN1CCN(CCCNC(=O)c2ccc(CS(=O)(=O)c3ccc(Br)cc3)o2)CC1	7%	15%	-1%	-6%	-1%	5%
COC(=O)[C@]12CCCCC=C1N(Cc1ccc(Cl)cc1Cl)C(=O)[C@H](CC(=O)N1CCSCC1)C2	nt	nt	?	nt	-4%	16µM*
COc1ccc(S(=O)(=O)c2cn(C)c3cc(N4CCOCC4)c(F)cc3c2=O)cc1	-2%	6%	?	3%	nt	?
